The whole screen tested about 310,000 compounds, of which about 14,000 (4.5%) showed an effect of 50% or more. Effects have a minus sign here. Only a selection was taken, and strong results are over-represented in it overall.
molecular target: human ether-à-go-go-related gene (hERG) potassium channel (human, UniProt Q12809); test: primary screen, population patch clamp on CHO cells stably expressing hERG; higher = less effect of the substance
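Note: peak tail current of the secondary pulse compared with the same well before compound.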

human ether-à-go-go-related gene (hERG) potassium channel, sequence (Q12809 whole entry, looked up): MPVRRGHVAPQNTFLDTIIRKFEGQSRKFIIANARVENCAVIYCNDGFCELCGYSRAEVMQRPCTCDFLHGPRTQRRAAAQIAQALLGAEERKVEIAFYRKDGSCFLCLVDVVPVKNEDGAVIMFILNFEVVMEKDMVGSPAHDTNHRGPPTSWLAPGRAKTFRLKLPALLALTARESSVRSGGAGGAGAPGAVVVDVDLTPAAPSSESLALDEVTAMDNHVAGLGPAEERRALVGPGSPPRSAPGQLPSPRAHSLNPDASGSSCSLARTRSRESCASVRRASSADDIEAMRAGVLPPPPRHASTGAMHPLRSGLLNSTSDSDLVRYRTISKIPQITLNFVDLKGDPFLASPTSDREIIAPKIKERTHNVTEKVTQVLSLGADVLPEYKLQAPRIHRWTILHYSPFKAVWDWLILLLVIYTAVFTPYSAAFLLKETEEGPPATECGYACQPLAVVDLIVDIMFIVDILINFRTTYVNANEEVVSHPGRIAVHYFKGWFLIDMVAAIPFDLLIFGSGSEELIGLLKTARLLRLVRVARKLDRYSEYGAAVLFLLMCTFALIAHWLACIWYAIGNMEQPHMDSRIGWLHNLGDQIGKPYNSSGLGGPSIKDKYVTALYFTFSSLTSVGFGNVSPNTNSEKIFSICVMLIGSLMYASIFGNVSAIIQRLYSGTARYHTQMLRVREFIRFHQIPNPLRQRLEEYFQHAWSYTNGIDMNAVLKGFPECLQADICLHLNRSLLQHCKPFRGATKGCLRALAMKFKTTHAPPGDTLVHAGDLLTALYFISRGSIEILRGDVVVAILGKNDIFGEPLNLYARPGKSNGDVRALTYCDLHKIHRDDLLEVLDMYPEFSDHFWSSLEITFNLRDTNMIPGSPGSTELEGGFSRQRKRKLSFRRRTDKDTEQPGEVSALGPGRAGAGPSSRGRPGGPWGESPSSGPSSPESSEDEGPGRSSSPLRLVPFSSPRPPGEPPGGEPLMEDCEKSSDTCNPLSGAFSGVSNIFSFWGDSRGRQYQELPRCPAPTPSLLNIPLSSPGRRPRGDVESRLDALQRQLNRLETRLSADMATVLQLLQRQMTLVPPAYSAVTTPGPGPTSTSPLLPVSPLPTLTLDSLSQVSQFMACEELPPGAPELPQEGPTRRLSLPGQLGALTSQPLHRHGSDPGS

Compound | hERG current change (%, negative = inhibition) at 10uM [%]
O=S(=O)(Nc1ccc(S(=O)(=O)N2CCCC2)cc1)c1ccccc1Br | 3.27
COc1ccc(CCC(C)NCc2cc(OC)cc(OC)c2)cc1 (stereo not drawn) | -42.3
O=C(CCC(=O)Nc1ccccc1)NNC(=O)c1ccco1 | 8.99
COc1ccccc1C(=O)NCC(c1cccs1)N1CCc2ccccc21 (stereo not drawn) | 1.26
O=C(NCCc1nc2ccccc2[nH]1)/C(=C/c1ccco1)NC(=O)c1ccc(Br)cc1 | -69.9
CC1(c2ccccc2)NC(=O)N(CC(=O)NNC(=O)c2ccccc2)C1=O (stereo not drawn) | 21.3
CC1CCN(C(=O)COC(=O)c2cc(Cl)cc(Cl)c2N)CC1 | -19.9
O=C(c1ccccc1)N1CCN(C(=O)c2ccccc2)C1c1ccccc1 | 4.53
COc1ccc(S(=O)(=O)N2CCN(CCC(=O)Nc3ccccc3F)CC2)cc1 | -0.0172
COc1ccc(CNC(=O)C(c2ccncc2)N(C(=O)Cc2cccs2)c2ccc(C)cc2)cc1 (stereo not drawn) | -15.7
COC(=O)C1=C(c2ccc(Cl)c(C(F)(F)F)c2)C[C@@H]2CC[C@H]1N2C(=O)NCC1CC1 | -16.3
O=c1c(-c2ccc(Br)cc2)coc2c(CN3CCOCC3)c(O)ccc12 | -20.7
CCOC(=O)Cc1csc(NC(=O)Cc2ccc(Cl)cc2)n1 | -15.1
CCCCN=C1CC(C)(C)CC(=O)/C1=C(/O)CCCN1C(=O)c2ccccc2C1=O | -61.4
Cc1cc(-n2nc3ccccc3n2)c(O)c([N+](=O)[O-])c1 | 6.11
COc1cc2c(c(OC)c1OC)-c1c(cc(OC)c(OC)c1OC)C[C@H](C)[C@H](C)C2 | -71.9
CCOC(=O)N1CCN(C(=O)C2CCN(Cc3ccc(O)c(OCC)c3)CC2)CC1.O=C(O)C(=O)O | 20.2
Cc1ccc2nc(-c3ccccc3)nc(SC(C)C(=O)NCc3cccs3)c2c1 (stereo not drawn) | 11.7
CCOC(=O)C1CCN(CCC(=O)Nc2ccc(Cl)cc2)CC1 | -62.4
Cn1c(=O)oc2cc(S(=O)(=O)CCC(=O)N3CCN(c4ccccc4F)CC3)ccc21 | 1.03
CCN(CC)CCn1c2ccc(F)cc2c2nc(C)sc21.Cl | -54.3
Cc1cc(C)n(-c2nc(C)nc3c2cnn3-c2ccccc2)n1 | 13

Compound | hERG current change (%, negative = inhibition) at 10uM [%]
CCOC(=O)c1cnn(-c2cc(C)c3ccccc3n2)c1N | -1.77
CCCCN(C(=O)c1ccc2c(c1)OCO2)c1c(N)n(CC(C)C)c(=O)[nH]c1=O | -6.58
COCCCn1c(C)csc1=Nc1cccnc1 | 4.68
CSc1cccc(NC(=O)CCS(=O)(=O)c2cccc3nonc23)c1 | -15.1
Cc1ccccc1NC(=O)c1ccc(CN2CCc3ccccc3C2)cc1 | -16.4
COc1ccc(S(=O)(=O)Nc2ccccc2C(=O)Nc2nc(-c3ccc(F)cc3)cs2)cc1OC | -51.7
CCOc1ccc(S(=O)(=O)N2CCOCC2)cc1[N+](=O)[O-] | -52.2
COc1ccc(NC(=S)N2CCN(C(=O)C3CCCO3)CC2)cc1 (stereo not drawn) | 11.8
OCC1(CCCc2ccccc2)CCN(Cc2cnc(N3CCOCC3)s2)CC1 | -58.3
COc1cccc(OCC(O)CN2CCOCC2)c1.Cl (stereo not drawn) | 18.7
Cl.OCCNCc1cccc(OCc2ccccc2Cl)c1 | -17.6
CCCN(Cc1nnc(-c2ccccc2Cl)o1)C(=O)COc1ccc(Cl)cc1 | -60.5
CC(=O)O[C@@H]1/C=C/[C@](C)(O)C[C@@H](C)C/C=C/[C@H]2[C@H](O)C(C)=C(C)[C@H]3[C@H](Cc4ccccc4)NC(=O)[C@@]123 | -15.4
CCOC(=O)c1c(CN2CCCCC2)n(C)c2cc(Br)c(O)c(CN(C)C)c12 | -19
CN1CCN(c2ccc(NC(=O)COc3ccccc3Cl)cc2)CC1 | -29.2
O=C(/C=C/c1cccs1)NC(=S)Nc1ccc(C(=O)O)cc1 | 6.78
Cc1c(C(=O)N2CCC(Cc3ccccc3)CC2)sc2ncnc(N3CCC(C)CC3)c12 | 8.19
O=c1nc2n(c3ccc([N+](=O)[O-])cc13)CCCCC2 | -15.4
CCOc1ccc(S(=O)(=O)NC(Cc2cnc[nH]2)C(=O)O)cc1 (stereo not drawn) | 18.5
O=S(=O)(c1cccc2cccnc12)N1CCN(Cc2ccccc2)CC1 | -0.188
CCN(CC(=O)Nc1ccc(OC)cc1)CC(=O)Nc1ccc(Cl)cc1F | -6.34
CCCC(=O)NC(=S)N1CCN(c2ccc([N+](=O)[O-])cc2)CC1 | -20.7

Compound | hERG current change (%, negative = inhibition) at 10uM [%]
Br.Cc1nc2ncccn2c1-c1csc(Nc2ccc(S(N)(=O)=O)cc2)n1 | 0.703
Cc1c(Cl)c([N+](=O)[O-])nn1CCCC(=O)Nc1cccc(O)c1 | -10.8
O=C(CSc1ccc(-c2ccc(F)cc2)nn1)N1CCOCC1 | -17.4
S=c1[nH]nc(COc2cccc(Cl)c2)n1Cc1ccccc1 | 34.4
Cc1ccc(N2C(=O)NC(=O)C(CCc3ccncc3)(Cc3cccc(Cl)c3Cl)C2=O)cc1 (stereo not drawn) | 6.14
Cc1ccc(C(=O)N/C(=C/c2ccc(C(C)C)cc2)C(=O)NCCCN2CCOCC2)cc1 | -65.8
O=C(CCS(=O)(=O)c1ccc(F)cc1)Nc1nc(-c2ccccn2)cs1 | -12.6
O=C(OC(c1ccccc1)c1nccc2ccccc12)c1cccc([N+](=O)[O-])c1 (stereo not drawn) | 8.01
COc1ccccc1C(=O)C1CCCN(Cc2cccc(OCCO)c2)C1 (stereo not drawn) | -19.6
Cc1nn(C)c(C)c1S(=O)(=O)N(CC(=O)NCc1cccs1)c1ccc(C(C)C)cc1 | 9.79
COC(=O)COc1cccc(/C=N/NC(=O)CCSc2ccccc2)c1 | -15.7
CC(C(=O)Nc1ccccc1Br)c1ccc([N+](=O)[O-])cc1 (stereo not drawn) | -35.5
Cc1ccccc1-c1cc(C(=O)NCC2CC2)n(CC2CC(c3cccnc3)=NO2)n1 (stereo not drawn) | -20
COc1cc(S(=O)(=O)N2CCN(C(=O)c3ccco3)CC2)c(OC)cc1C | 6.03
Cn1c(=O)c2c(ncn2CC(=O)N2CCN(c3ccc(F)cc3)CC2)n(C)c1=O | -23.4
COCc1cc(C)nc(SCC(=O)Nc2ccc3c(c2)OCCO3)c1C#N | 13.4
O=C(CNC(=O)c1ccc(Br)cc1)OCC(=O)c1ccccc1 | 10.2
Cc1cccc2nc(CSc3ccc(Cl)cc3)cn12 | -74.3
O=C(CCNC(=O)c1ccco1)NCCc1ccc(Cl)cc1 | -1.83
CCOC(=O)c1csc(NNC=O)n1 | 6.73
CCN1CCN(c2cc(C)c3cc(NC(=S)N4CCCC(C)C4)ccc3n2)CC1 (stereo not drawn) | -51.3
N#Cc1ccc(Oc2nc(Nc3ccc(F)cc3)nc(N3CCCC3)n2)cc1 | 1.63

Compound | hERG current change (%, negative = inhibition) at 10uM [%]
CNc1nc(NN)nc(Nc2ccccc2)n1 | 9.76
COCCCNC(=O)c1cc(-c2cccnc2)nc2ccccc12 | 16.6
Cc1cc(C)nc(N(C#N)CN2C(=O)c3ccccc3S2(=O)=O)n1 | 0.542
C=CC(=O)N=c1sc2ccccc2n1-c1ccccc1 | -6.08
COc1cccc(-c2nc(CS(=O)(=O)CC(=O)NCCc3ccccc3)c(C)o2)c1 | 0.232
CC1=CC(=O)C(C(C)C)=C/C1=N/OC(=O)c1cccc([N+](=O)[O-])c1 | 7.36
COc1cc(NC(=O)CCc2nnc3ccc(N4CCN(c5cccc(OC)c5)CC4)nn23)cc(OC)c1 | 7.07
COc1ccc(S(=O)(=O)N2CCN(CC(=O)Nc3cccc(OC)c3)CC2)cc1 | -31.4
CCOC(=O)C1(CCc2ccccc2)CCN(C(=O)CN2C(=O)CSC2=O)CC1 | -23.3
Cn1c(=O)c2c(nc(SCC(=O)NCc3ccc4c(c3)OCO4)n2Cc2ccc(F)cc2)n(C)c1=O | -63.1
CC(=O)N1CCCC(C(=O)c2ccc3c4c(cccc24)CC3)C1 (stereo not drawn) | -8.18
O=C(/C(=N\Nc1ccc([N+](=O)[O-])cc1)Sc1nnnn1-c1ccccc1)c1ccccc1 | 17.9
Cc1ccc(N(CC(=O)N2CCN(c3ccc(F)cc3)CC2)S(=O)(=O)c2c(C)nn(C)c2C)cc1 | -65.8
CN(CC(=O)NCc1ccc2c(c1)OCO2)S(=O)(=O)c1ccc(F)cc1 | -8.53
O=C1c2cccc3cccc(c23)C(=O)N1CCCN1CCN(c2ccc(F)cc2)CC1 | -69.2
C/C=C(\C)C(=O)NCCN1C2=NC[C@H](Cc3ccccc3)N2C[C@H]1Cc1ccc(O)cc1 | 1.99
COc1ccc(CNC(=O)c2ccc(CS(=O)Cc3cccc(Cl)c3)o2)cc1 (stereo not drawn) | -37.5
C/C(=N\Nc1nc(-c2ccccn2)nc2ccccc12)c1ccc(F)cc1 | 11
CCOC(=O)c1c(CN2CCN(C)CC2)n(C)c2cc(Br)c(OC)cc12 | -50.4
Cc1cccc(NS(=O)(=O)c2cccc(C(=O)N3CCCCCC3)c2)c1 | -3.09
COc1ccc(OC)c(-c2csc(N(Cc3ccco3)C(=O)c3ccco3)n2)c1 | 7.74
